Records with an inconclusive call do not appear. Where a call stands in place of a potency, no number is given. Calls of active or inactive are those of the source. Calls come from the whole dose curve.
Target: D(2) dopamine receptor (Homo sapiens) (UniProt P14416)
Assay: Dopamine D2 receptor (DRD2) small molecule agonists, cell-based qHTS assay (AID 1963594); note: nearly all actives have a fitted effect of over 35% in size
Details: HEK293-DRD2 cAMP HTRF, agonist mode, 30 min; series mostly up to 92.4 µM
Source text: National Center for Advancing Translational Sciences [NCATS]
Division of Preclinical Innovation [DPI]
U.S. Environmental Protection Agency [EPA]
National Institutes of Environmental Health Sciences [NIEHS]
National Toxicology Program [NTP]
U.S. Food and Drug Administration [FDA]
DRD2 is the D2 subtype of the dopamine receptor, which is coupled to Gi subtype of G protein-coupled receptor. This G protein-coupled receptor inhibits adenylyl cyclase activity. The DRD2-HEK293 cell line stably expressing D2 dopamine receptor can be used for screening agonists and antagonists of interactions between D2 and its ligands. The Hek293-DRD2 cAMP assay is based on HTRF technology. It measures changes of cAMP accumulation in response to Gi coupled GPCR activation or inhibition.
Tox21 Assay Protocol Summary:
DRD2-Hek293 cells were dispensed at 600 cells/3uL/well in 1536-well white plates using a Multidrop Dispenser. After the assay plates were incubated at a 37 C/5% CO2 incubator for 24 h, 1 uL of Ro20-1724 at final concentration of 0.1 mM was transferred to the assay plate by a Flying Reagent Dispenser. Following Ro20-1724 addition, 23 nL of compound dissolved in DMSO, positive controls or DMSO only was added to the assay plates via Wako pintool station. The assay plates were incubated at room temperature for 10 min. Next, 1 uL of NKH477 at 200nM was added into the plates. After the assay plates were incubated at room temperature for an additional 30 min, 2.5 ul/well of cAMP-d2 and 2.5 ul/well of anti-cAMP-cryptate were added respectively into the assay plates using a Flying Reagent Dispenser. The plates were incubated at room temperature for 1 h. The fluorescence intensity in the plates was measured at 340 nm excitation and 665 & 620 nm emission by an Envision plate reader.
Potency is the fitted concentration of half-maximal effect.

Sequence of D(2) dopamine receptor (Homo sapiens) (P14416 whole entry, looked up): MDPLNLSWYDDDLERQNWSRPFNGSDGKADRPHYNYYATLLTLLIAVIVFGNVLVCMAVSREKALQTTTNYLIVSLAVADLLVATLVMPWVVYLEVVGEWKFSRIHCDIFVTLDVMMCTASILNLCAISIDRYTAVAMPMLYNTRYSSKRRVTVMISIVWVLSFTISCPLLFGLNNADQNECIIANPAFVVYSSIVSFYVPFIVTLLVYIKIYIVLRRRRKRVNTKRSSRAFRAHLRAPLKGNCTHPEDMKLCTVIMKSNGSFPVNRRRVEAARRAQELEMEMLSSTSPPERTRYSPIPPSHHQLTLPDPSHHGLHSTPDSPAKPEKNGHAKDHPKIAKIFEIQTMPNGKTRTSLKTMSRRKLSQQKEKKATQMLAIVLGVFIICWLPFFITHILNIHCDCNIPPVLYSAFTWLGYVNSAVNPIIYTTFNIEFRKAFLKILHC

SMILES | Potency | activation
CC(=O)OC(C(=O)c1ccccc1)c1ccccc1 (stereo not given) | inactive | –
Cc1ccc(O)c(N)c1 | inactive | –
Clc1cc(Cl)c2c(c1)N=C1CCCCCN1C2 | inactive | –
CCCNCCC | inactive | –
CO | inactive | –
Oc1ccccc1F | inactive | –
Nc1c(Cl)cc(Cl)cc1[N+](=O)[O-] | inactive | –
c1ccc(C(O[C@@H]2CCCN(CCc3ccc4c(c3)OCO4)C2)c2ccccc2)cc1 | inactive | –
COc1cc([N+](=O)[O-])ccc1N | inactive | –
CC(O)C#CC(C)O (stereo not given) | inactive | –
CC/C=C1/OC(=O)c2ccccc21 | inactive | –
Nc1ccc(F)cc1F | inactive | –
O=S(c1cc(Cl)cc(Cl)c1O)c1cc(Cl)cc(Cl)c1O | inactive | –
C=C(C)CS(=O)(=O)O | inactive | –
Cc1c(-c2cccnc2)c2ccccc2n1CCCCC(=O)O | inactive | –
CSc1ccc2c(c1)C(N1CCN(C)CC1)Cc1ccccc1S2 (stereo not given) | inactive | –
CN1C(C)(C)CC(O)CC1(C)C | inactive | –
COc1ccc(C2CNC(=O)C2)cc1OC1CCCC1 (stereo not given) | inactive | –
CCCCCCOc1cc(C)c(O)c(C)c1C | inactive | –
Nc1ccc(O)c(N)c1 | inactive | –

SMILES | Potency | activation
COCCOC[C@H](CC1(C(=O)NC2CCC(C(=O)O)CC2)CCCC1)C(=O)Oc1ccc2c(c1)CCC2 (stereo not given in full) | inactive | –
c1ccc(B(c2ccccc2)c2ccccc2)cc1 | inactive | –
CCOC(=O)/C=C/c1ccccc1 | inactive | –
C[C@@H](Oc1ccc(CNC(=O)c2cccnc2Oc2ccc3c(c2)OCO3)c(F)c1)C(=O)O | inactive | –
CCN(CC)CCOC(=O)C(c1ccccc1)C1CCCCC1 (stereo not given) | inactive | –
CCN(CC)CC1CCCCN1CC(=O)N1c2ccccc2C(=O)Nc2cccnc21 (stereo not given) | inactive | –
CN(C)[C@@H]1C(=O)C(C(N)=O)=C(O)[C@@]2(O)C(=O)C3=C(O)c4c(O)ccc(Cl)c4[C@@H](O)[C@H]3C[C@@H]12 | inactive | –
Cc1ccccc1 | inactive | –
CCCCCC(CO)CCC (stereo not given) | inactive | –
CC(COc1ccccc1)NN (stereo not given) | inactive | –
O=c1c2ccccc2oc2ccccc12 | inactive | –
NC(N)=NCCN1CCCCCCC1 | – | -6.8% [at 0.349 µM] (inactive)
CC(C)c1ccccc1 | inactive | –
Cc1c(C(=O)NN2CCCCC2)nn(-c2ccc(Cl)cc2Cl)c1-c1ccc(Cl)cc1 | inactive | –
CN(C)C(=N)N=C(N)N | inactive | –
O=C(O)c1ccc(-n2nc(-c3ccccc3O)nc2-c2ccccc2O)cc1 | 11.2 µM (active) | –
O=C1c2ccccc2C(=O)c2c(O)c(O)cc(O)c21 | inactive | –
O=C(O)C(=O)Cc1ccccc1 | inactive | –
CCO[Si](CCCSSSSCCC[Si](OCC)(OCC)OCC)(OCC)OCC | inactive | –
CC(C)[C@H]1CC[C@H](C)C[C@@H]1O | 57.9 µM (active) | –
